# Only some compounds are listed: those with a hit (about 9.5% of all), similar ones and a draw of the others.
# RE007 growth inh = qHTS Assay for Inhibitors of the HIV-1 protein Vpr | S. pombe RE007 Vpr strain, BacTiter-Glo ATP luminescence, 24 h | Potency, µM (doses to about 92.2 µM), for the others: at the highest dose activity change, negative = less growth, hits mostly inhibitors | actives 0.21% (n = 360,000) | AID 651644, 2012; active = well fitted falling curve with a large enough effect; inconclusive = small, poorly fitted or top-dose-only effect; inactive = no such curve, though single readings can be large or run the other way; note: % is set by controls: 0 for no effect and ±100 for the full control effect; nearly all actives have a fitted effect of over 50% in size
#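 Fission yeast strain RE007, carrying one chromosomally integrated HIV-1 vpr copy, was seeded at OD 0.01 in PMG+AL medium with 23 nL pinned compound. After 24 h at 30 °C and 99% humidity, viability was read by BacTiter-Glo luminescence.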
# SARS PLP yeast = qHTS of Yeast-based Assay for SARS-CoV PLP | S. cerevisiae expressing SARS-CoV PLpro, growth rescue | Potency, µM (titrated, usually from 32.9 µM), inactives show at the top dose activity, positive = growth rescue, most hits filed as activators | actives 0.19% (n = 330,000) | AID 485353, 2010; note: 0% is about no effect; nearly all actives have a fitted effect of over 55% in size
# Pf growth 48h = Primary qHTS for delayed death inhibitors of the malarial parasite plastid, 48 hour incubation; AID 504832, 2011; actives 5.9% (n = 310,000); P. falciparum luciferase growth in erythrocytes, 48 h; Potency, µM (top dose mostly 28.7 µM), without a hit: top-dose activity change, negative = inhibition, most hits filed as inhibitors; active = well fitted inhibition curve with a large enough effect; inconclusive = small, poorly fitted or top-dose-only effect, or another doubt; inactive = no such curve, though single readings can be large or run the other way; note: % is set by controls: 0 for no effect and ±100 for the full control effect
#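 In quantitative HTS format, infected erythrocytes bearing luciferase-reporter parasites were treated for a single generation at 37 C. Luminescence after adding detection reagent served as the growth measure.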
# NS1 function inh = qHTS Assay for Inhibitors of Influenza NS1 Protein Function | AID 2326, 2010 | actives 0.4% (n = 270,000) | Potency, µM (titrated, usually from 46.1 µM), without a hit: at the top dose activity, positive = more growth; note: actives are rising curves; nearly all actives have a fitted effect of over 50% in size
#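 S. cerevisiae expressing influenza A NS1, grown in glucose, washed, then diluted 1:100 into pH 6.0 -URA galactose medium with 23 nl compound. Growth recovery read as OD600; NS1-free strain serves as control.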
# Pf growth 96h = Primary qHTS for delayed death inhibitors of the malarial parasite plastid, 96 hour incubation; P. falciparum luciferase reporter growth, 96 h; Potency, µM (highest dose often 28.7 µM), without a hit: at the highest dose activity change, negative = inhibition, most hits filed as inhibitors; actives 6.9% (n = 320,000); AID 504834, 2011; active = well fitted inhibition curve with a large enough effect; inconclusive = small, poorly fitted or top-dose-only effect, or another doubt; inactive = no such curve, though single readings can be large or run the other way; note: % is set by controls: 0 for no effect and ±100 for the full control effect
#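 96 h incubation, 37 C, 5% CO2, of luciferase-reporter P. falciparum-infected RBCs (2% hematocrit, 0.05% parasitemia final) with test compounds; endpoint luminescence.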
# Starred values were filed as active, the others as inactive; ? = inconclusive; / = no result shown; [ ] = remark or other dose. Unless noted, calls come from the whole dose curve. Potency is the fitted concentration of half-maximal effect.
SMILES,RE007 growth inh,SARS PLP yeast,Pf growth 48h,NS1 function inh,Pf growth 96h
NC(N)=N/N=C/c1ccccc1Cl,-7%,0%,12µM*,3%,10µM*
COc1ccc(Br)cc1CN1CCN(CCO)CC1,-30%,0%,12%,-3%,-20%
CC(C)c1ccc(OCC(=O)NNC(=O)c2cnccn2)cc1,-9%,1%,?,-4%,10µM*
CC1CN(c2sc(S(C)(=O)=O)nc2S(=O)(=O)c2ccc(Cl)cc2)CC(C)O1 (stereo not given),6%,3%,-12%,10%,?
C=C(C)c1nc(Oc2ccccc2)nc(Oc2ccccc2)n1,-18%,/,/,/,/
CCN(CC)S(=O)(=O)c1ccc(N2CCOCC2)c(NC(=S)NC(=O)c2ccco2)c1,2%,0%,2.6µM*,7%,1.5µM*
COc1ccc(C)cc1NC(=O)NCCC1=CCCCC1,-9%,-9%,15µM*,-109%,55%
CCCC[C@]12Cc3cc(C#N)ccc3C(O1)c1c(c3ccccc3oc1=O)O2,/,0%[6.58 µM],-15%[5.75 µM],14%,?
c1c2c(cc3sc(N4CCOCC4)nc13)OCO2,?,-7%,0%,-58%,21%
COc1ccccc1/C=C/C(=O)N1CCN(S(=O)(=O)c2cc(C)ccc2C)CC1,-13%,3%,15µM*,/,?
CC1CCN(S(=O)(=O)c2cccc(C(=O)Nc3ccccc3)c2)CC1,-8%,1%,?,-2%,2.6µM*
CC(C)CCn1c(SCC#N)nc2c(sc3ccccc32)c1=O,-2%,5%,?,2%,19%
COc1cccc(C(=O)OCC(=O)Nc2cc(C)on2)c1OC,14%,7%,/,/,/
COc1ccc2c(c1OC)C(=O)OC2C1c2c(cc3c(c2OC)OCO3)CCN1C (stereo not given),9%[18.4 µM],1%,?,-2%,13µM*
Cc1ccccc1NS(=O)(=O)c1ccc(C(=O)NCCCN2CCOCC2)cc1,-2%,-5%,-2%,/,-4%
COCCCNC(=O)c1ccc(-n2nc(C(F)(F)F)cc2-c2cccs2)cc1,-5%,-13%,12µM*,-84%,/
Cc1c(C(=O)N2CCOCC2)sc(NC(=O)CCl)c1C#N,4%,1%,2.1µM*,-3%,-23%
COc1cccc(NS(=O)(=O)NC(=O)c2c[nH]c3ccccc23)c1,-5%,2%,12µM*,?,72%
COc1ccc(CCNC(=O)C2CCN(S(=O)(=O)c3cccc4nonc34)CC2)cc1OC,-1%,-3%,-12%,12%,8.3µM*
CCS(=O)(=O)c1nc(S(=O)(=O)c2ccc(Cl)cc2)c(NCCCN2CCOCC2)s1,4%,-3%,-17%,-17%,12µM*
Cc1ccc([N+](=O)[O-])cc1N=C(c1ccc([N+](=O)[O-])cc1)N1CCOCC1,-8%,-4%,?,6%,8.3µM*
O=C(COc1ccc2ccccc2c1)NNC(=O)c1cnccn1,0%,14%,15µM*,29%,9.3µM*
COc1ccc(C(=O)NNC(=O)c2cc(C)nc3ccccc23)cc1,1%,-7%,-28%,/,?
COc1cccc(-c2nc(-c3ccc(NC(=O)c4cccs4)cc3)no2)c1,5%,-1%,16%,-8%,4.1µM*
COc1ccccc1NC(=S)NC(=O)c1ccc(Cn2cc(Br)cn2)cc1,10%,2%,?,5%,-102%
SMILES,RE007 growth inh,SARS PLP yeast,Pf growth 48h,NS1 function inh,Pf growth 96h
Cc1ccc(Nc2nc(CSc3nnc(-c4ccc(F)cc4)n3C)cs2)cc1,-18%,0%,78%,-18%,28%
CN(CC(=O)O)CC(=O)O,/,/,/,2%,/
Cc1cc(C)cc(N=Cc2[nH]c3ccc(Br)c(Cl)c3c2O)c1,?,?,1.5µM*,3%,?
C[n+]1c2cc(N)ccc2cc2ccc(N)cc21,?,/,0.048µM*,/,0.034µM*
Cc1ccsc1C(=O)N1CCC1(C)C(=O)NS(=O)(=O)c1ccccc1 (stereo not given),16%,/,/,/,/
COc1ccc(NC(=O)CN(C)C(=O)c2cccc(S(=O)(=O)N3CCN(c4ccc(F)cc4)CC3)c2)cc1,-7%,/,/,/,/
COc1ccc(-c2cn(CCC(=O)O)c(C)n2)cc1,-5%,-9%,6%,/,61%
O=C(CCS(=O)(=O)c1ccc(Cl)cc1)Nc1ccc(F)cc1,-4%,-2%,-3%,-4%,10µM*
COc1ccc(C2CC(c3cccs3)=NN2C(=S)Nc2ccccc2)cc1OC (stereo not given),13%,-17%,6.6µM*,-5%,9.3µM*
Cc1ccc(NC(=O)c2ncn(CCCN3CCN(Cc4cccc5ccccc45)CC3)n2)cc1C,8%,/,/,/,/
O=[N+]([O-])c1ccc(Cl)c(CNc2ncnc3c2ncn3[C@@H]2CCCCO2)c1,/,/,/,-6%,/
Nc1c(Cl)ncnc1N1CCCC1,14%,0%,6%,-1%,?
O=C(Oc1ccc2ccccc2c1Cl)N1CCCC1,-16%,-1%,239%,-45%,?
COC(=O)[C@@H]1C[C@@H]2CC[C@@H](O)C[C@@H]2N1Cc1ccccc1OS(=O)(=O)c1ccc(C)cc1,1%,-2%,10µM*,0%,?
O=C(Nc1ccnn1C1CCNCC1)c1ccc2c(c1)OCO2,2%,/,/,/,/
CCC(=O)N/N=C/c1ccc(OS(=O)(=O)c2ccccc2)cc1,-2%,3%,10µM*,-4%,?
N/C(=N\OC(=O)COc1ccccc1)c1ccc(Cl)cc1,22%,28%,66%,-13%,13µM*
O=C(O)CCSc1nc2ccccc2n1Cc1ccccc1,1%,3%,-9%,14%,2.9µM*
OCCOCCNc1ncnc2c1cnn2-c1ccc(Cl)cc1,-5%,3%,3.3µM*,-10%,/
COc1ccc(C(=O)c2c(C(F)(F)F)oc3c2C(=O)c2ccccc2C3=O)cc1,?,-42%,0.1µM*,8%,/
